“And” between values parts separate entries of the source, which are not always exact repeats. Equal entries are not always repeated. Inconclusive results are not listed. Some structures have more than one record in an assay (separate samples or runs), and their calls can disagree. The source made the active and inactive calls. Unless noted, calls come from the whole dose curve; as a rule, active = well fitted curve in the direction sought with a large enough effect in the repeat runs; inconclusive = weak or mixed curves; inactive = no such curve, though single readings can be large; an effect the other way counts as inactive or inconclusive.
Experiments:
[1] = qHTS assay for small molecule agonists of the p53 signaling pathway (AID 651631; calls by dose curve; note: nearly all actives have a fitted effect of over 15% in size; note: potency is the fitted concentration of half-maximal effect)
In short: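 Read-out is beta-lactamase FRET fluorescence measured 2 h after substrate addition at room temperature, in HCT-116 cells with a p53 response element-driven reporter exposed to compounds for 16 h at 37 °C.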

[2] = qHTS assay for small molecules that induce genotoxicity in human embryonic kidney cells expressing luciferase-tagged ATAD5 (AID 651632); note: nearly all actives have a fitted effect of over 15% in size
In short: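 Luminescent reporter readout, HEK293T ATAD5-luc line: 16 hr drug exposure (37C, 5% CO2) followed by Amplite, 30 min RT.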

[3] = qHTS assay for small molecule agonists of the p53 signaling pathway - cell viability (AID 651633; calls by dose curve; note: nearly all actives have a fitted effect of over 30% in size; note: potency is the fitted concentration of half-maximal effect)
In short: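 Viability counter-read: CellTiter-Glo luminescence (30 min, room temperature) in the same p53RE-bla plates. These plates had been exposed to compounds for 16 h at 37 C.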

[4] = qHTS assay for small molecules that induce genotoxicity in human embryonic kidney cells expressing luciferase-tagged ATAD5 - cell viability (AID 651634; calls by dose curve; note: nearly all actives have a fitted effect of over 25% in size; note: potency is the fitted concentration of half-maximal effect)
In short: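 Viability read: CellTiter-Fluor fluorescence, 30 min at 37C. Cells: HEK293T, luciferase-tagged ATAD5. Exposure: 15.5 hr, 37C, 5% CO2, compound or DMSO vehicle.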

[5] = qHTS assay for small molecule disruptors of the mitochondrial membrane potential - cell viability (AID 720634; calls by dose curve; note: nearly all actives have a fitted effect of over 20% in size; note: potency is the fitted concentration of half-maximal effect)
In short: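 HepG2, 1 hr compound, 37 C. ATP luminescence via CellTiter-Glo, 30 min RT, same well as m-MPI.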

[6] = qHTS assay to test for compound auto fluorescence at 590 nm (red) in HEK293 cells (AID 720679)
In short: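 HEK293 cells (2,000/well, medium with 10% dialyzed FBS) attached for 4-5 hr at 37C, received 23 nL compound and were incubated overnight at 37C, 5% CO2. Red fluorescence was then read at 540/590nm Ex/Em, referenced to Rose Bengal sodium.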

[7] = qHTS assay to test for compound auto fluorescence at 590 nm (red) in HepG2 cells (AID 720674)
In short: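 Red autofluorescence (Ex/Em 540/590 nm, Rose Bengal sodium equivalents) was measured in HepG2 cells, 2,000 per well in MEM plus 10% FBS, plated overnight at 37 C. Readings were taken 1 hr after adding 23 nL compound or DMSO, at 37 C and 5% CO2.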

[8] = qHTS assay to test for compound auto fluorescence at 535 nm (green) in HepG2 cells (AID 720675); note: potency is the fitted concentration of half-maximal effect
[9] = qHTS assay to test for compound auto fluorescence at 460 nm (blue) in HEK293 cells (AID 720678); note: potency is the fitted concentration of half-maximal effect
In short: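 HEK293 cells (2,000 per well, medium with 10% dialyzed FBS) attached for 4-5 hr at 37C, then received compound and stood overnight at 37C, 5% CO2. Blue fluorescence was read at Ex/Em 405/460 nm and expressed relative to triamterene.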

[10] = qHTS assay for small molecule disruptors of the mitochondrial membrane potential (AID 720635); note: potency is the fitted concentration of half-maximal effect
In short: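 Mitochondrial membrane potential tracked with Mito-MPS dye, red aggregates (ex 540/em 590 nm) against green monomers (ex 490/em 535 nm). Compound treatment 1 hr at 37C, dye 30 min in HepG2.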

Measured: Potency
Tags give direction and shape of the fitted curve or compound fluorescence and quenching.

COC(=O)NCCC[Si](OC)(OC)OC
inactive: [1] | [2] | [3] | [4] | [5] | [6]

CC(C)=C1CC[C@@H](C)CC1=O
not listed: [10]
inactive: all other assays above

CC1(C)C(=O)N(Br)C(=O)N1Br
not listed: [9]
inactive: all other assays above

CCCCOC(=O)C(C)CC (stereo not drawn)
not listed: [10]
inactive: all other assays above

O=C(O)CCCCCCC(=O)O
not listed: [7] | [9] | [10]
inactive: all other assays above

COC(=O)CC#N
inactive: all assays above

CCOC(=O)COc1ccc(C)cc1
not listed: [6]
inactive: all other assays above

CCC(C)(C)c1cc(O)c(C(C)(C)CC)cc1O
active: [1] 54.5 µM | [3] 43.3 µM | [4] 48.6 µM | [10] 4.86 µM
inactive: all other assays above

O=C1OC(OC(=O)c2cccnc2Nc2cccc(C(F)(F)F)c2)c2ccccc21 (stereo not drawn)
not listed: [6] | [10]
inactive: all other assays above

O=C(O)c1cccc(Cl)n1
not listed: [8]
inactive: all other assays above

Cn1cnc2ncnc(N)c21
not listed: [6] | [9] | [10]
inactive: all other assays above

CCCCCCCCCCCCCCNCCO
not listed: [10]
inactive: all other assays above

CC(COC(=O)c1ccccc1)OC(=O)c1ccccc1 (stereo not drawn)
not listed: [6] | [9] | [10]
inactive: all other assays above

C(=C/c1ccccc1)/c1ccccc1
not listed: [6] | [7] | [10]
inactive: all other assays above

CCCCCCOc1ccc(O)cc1
active: [1] 24.3 µM | [10] 12.2 µM
inactive: [3] | [4] | [8] | [9] | [6]

CCOC(=O)N1CCC(=C2c3ccc(Cl)cc3CCc3cccnc32)CC1
inactive: [2] | [7] | [9] | [6]
active: [1] 23.7 µM and 61.1 µM | [3] 68.6 µM | [4] 43.3 µM

CC(O)C#CC(C)O (stereo not drawn)
inactive: [1] | [4] | [9] | [6]

CC(C)(c1cc(Br)c(O)c(Br)c1)c1cc(Br)c(O)c(Br)c1
active: [1] 48.4 µM and 41 µM | [3] 60.9 µM and 24.3 µM and 23 µM | [10] 4.84 µM and 7.67 µM and 1.83 µM
inactive and 60.9 µM (active): [5]
inactive: [2] | [7] | [9] | [6]

CN(C)CCCN1c2ccccc2Sc2ccc(C(F)(F)F)cc21
inactive: [2] | [7] | [8] | [6]
active: [1] 11.9 µM | [3] 29.8 µM

C=CC(=C)CCC=C(C)C
not listed: [5] | [10]
inactive: all other assays above

Oc1c(Br)cc(Br)c2cccnc12
active: [1] 5.96 µM | [3] 6.68 µM
inactive: [2] | [4] | [7] | [8] | [6]

C=CCCCCCCC=C
not listed: [2] | [10]
inactive: all other assays above

C[n+]1c2cc(N)ccc2cc2ccc(N)cc21 (tested in a mixture with another compound)
inactive: [5] | [7] | [6]
active: [1] 7.5 µM | [8] 14.1 µM | [9] 12.6 µM [fluorescent]

CC(C)c1cccc(C(C)C)c1N1C(=O)c2ccc(O)cc2C1=O
active: [1] 1.54 µM | [5] 9.69 µM | [9] 39.8 µM [fluorescent]
not listed: [3] | [10]
inactive: all other assays above

COc1cc(C=C2CCC/C(=C\c3ccc(O)c(OC)c3)C2=O)ccc1O
inactive: [2] | [8] | [9] | [6]
active: [1] 11.9 µM | [3] 16.8 µM | [4] 23.7 µM | [10] 4.95 µM

Reference: PubChem BioAssay (Tox21)
